About 1,800 (75%) of roughly 2,400 compounds were called active. Rule as the data show it: active = inhibition above about 22%; inactive = the rest. The set was probably picked from earlier hits. These entries were drawn from the full list.

As a reminder, the inhibition is the share of the control response that was lost under treatment.

The test can be described thus: nonselective antagonists in TAAR1 counter-screen cells, counter-screen for hTAAR1 antagonist project, cell-based, fluorescence, calcium (AID 651780).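 Also: CHO-Ga16 host cells stimulated with ATP at an EC80 level; 0% = agonist EC80 plus vehicle and 100% = vehicle without agonist.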 The note with it: counterscreen cell line, antagonist mode, at 3 µM, stronger effect = higher value. (A counterscreen serves to expose hits that act by an unwanted route or on another target.)
Turning to `COc1ccc(C(=O)Nc2cccc(NC(=O)c3ccc(OC)cc3OC)n2)c(OC)c1`, the inhibition is 22.6% (active). Consider `CC(C)N(Cc1ccccc1)C(=O)COC(=O)c1ccccc1SCC(=O)N1CCCC1`, for which the inhibition was 30.8% (active). As to `Oc1ccc(/C=N/Nc2nc(-c3ccccc3F)nc3ccccc23)c(O)c1`, the inhibition was 38.2% (active). The value for `Oc1ccccc1N1CCN(c2ncnc3sc(-c4ccccc4)cc23)CC1` was 30.2% (active); that for `CCC(=O)Oc1cccc(C(=O)Nc2ccc(-c3nnc(-c4ccco4)o3)cc2)c1` was 26.1% (active). `NNC(=O)CNC(c1ccccc1)c1cc(Cl)ccc1NC(=O)c1ccccc1` (centres undefined): the inhibition was 22.9% (active).

Regarding `O=C(COC(=O)c1c2c(nc3ccccc13)CCCC2)c1ccc(Br)s1`, the inhibition was 20.1% (inactive).

Take `Cc1cccc(NC(=O)c2ccc(COc3ccccc3[N+](=O)[O-])o2)n1`: the inhibition is 15.8% (inactive). The value for `Cn1c2ccccc2c(=O)c2c(=O)n(Cc3ccco3)c(COc3ccccc3)nc21` was 21.8% (active); that for `CN(c1ccccc1)S(=O)(=O)c1cc(C(=O)Nc2nc3ccccc3[nH]2)ccc1Cl` was 39.7% (active). For `COc1ccc(CCNC(=O)c2ccc(CS(=O)(=O)c3ccc(Br)cc3)o2)cc1OC`, the inhibition is 35% (active). As to `Cc1ccccc1NC(=O)Cc1nc(COC(=O)C(C)(C)Oc2ccc(Cl)cc2)cs1`, the inhibition is 33.4% (active). Regarding `COc1ccc(NC(=O)c2cc(-c3ccc(C)o3)nc3ccccc23)cc1`, the inhibition is 36.1% (active). As for `COC(=O)C1=C(C)N(Cc2ccc(F)cc2)C(=S)NC1c1cccc(Cl)c1` (centres undefined), the inhibition is 23.3% (active). The value for `COc1ccc(S(=O)(=O)N2CCCC(C(=O)Nc3ccc(NC(=O)c4ccccn4)cc3)C2)cc1` (centres undefined) was 29.2% (active); that for `O=C(NCCN1CCOCC1)c1ccccc1N1C(=O)[C@@H]2Cc3c([nH]c4ccccc34)C(c3cccc(Cl)c3)N2C1=O` (some centres undefined) was 26.3% (active).

`CSC(=S)N/N=C/c1c[nH]c2ccccc12`: the inhibition was 19.5% (inactive). Regarding `C=CCC[C@@H](Cc1ccc(F)cc1)C(=O)O[C@H](CNC(=O)[C@H](CC=C)CC(=O)N(CCO)Cc1ccccc1)c1ccccc1`, the inhibition is 39.2% (active). As for `Cc1cccc(C)c1NC(=O)CNC(=O)C1CCCC1`, the inhibition is 5.58% (inactive). For `Cc1cc(C(C)(C)C)oc1C(=O)N(CC(=O)NC1CCCC1)Cc1ccc(Cl)cc1`, the inhibition is 36% (active). In the case of `COc1ccc(-c2cc(C(=O)N(C)Cc3ccccc3)c3ccccc3n2)cc1`, the inhibition is 27.7% (active). For the compound `COc1ccc(CCNC2=C(Cl)C(=O)N(Cc3ccccc3)C2=O)cc1OC`, the inhibition is 31.3% (active).

`O=C(CN1CCCSc2ccccc21)N1CCN(S(=O)(=O)c2cccc(F)c2)CC1`: the inhibition is 19.4% (inactive). In the case of `O=S(=O)(c1cccs1)N1CCCc2nc(-c3ccc(Br)cc3)ccc21`, the inhibition was 33.3% (active). Consider `CCNS(=O)(=O)c1ccc(CCC(=O)N2CCN(c3cc(Cl)ccc3C)CC2)cc1`, for which the inhibition was 37.1% (active). For the compound `OC(c1ccccc1)(c1ccccc1)C1CCN(CCCOc2ccc(-c3ccsc3)cc2)CC1`, the inhibition is 40.2% (active). Regarding `COc1cc(OC)cc(C(=O)OCC(=O)Nc2sccc2C(N)=O)c1`, the inhibition is 27.8% (active). In the case of `O=C(Oc1ccc(-c2nnco2)cc1)c1ccc(F)c(S(=O)(=O)N2CCOCC2)c1`, the inhibition was 32.8% (active).

For the compound `C=CCc1cc(S(=O)(=O)c2ccc(O)c(CC=C)c2)ccc1O`, the inhibition is 18.2% (inactive).
